In test [1] the target is T1, ETS1 (UniProt P14921).
T1 sequence: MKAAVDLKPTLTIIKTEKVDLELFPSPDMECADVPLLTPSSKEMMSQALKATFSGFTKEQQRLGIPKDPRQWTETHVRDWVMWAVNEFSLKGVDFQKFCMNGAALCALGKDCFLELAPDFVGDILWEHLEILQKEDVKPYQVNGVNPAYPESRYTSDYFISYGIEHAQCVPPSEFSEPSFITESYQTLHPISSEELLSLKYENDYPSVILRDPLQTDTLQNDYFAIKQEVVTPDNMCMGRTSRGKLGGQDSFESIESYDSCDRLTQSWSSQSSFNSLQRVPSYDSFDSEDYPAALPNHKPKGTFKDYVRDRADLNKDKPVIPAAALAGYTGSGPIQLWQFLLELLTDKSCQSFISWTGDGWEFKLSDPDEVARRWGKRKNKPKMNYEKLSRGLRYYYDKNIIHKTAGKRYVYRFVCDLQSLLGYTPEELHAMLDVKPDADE
The test can be described thus: ETS1 binding intensity (PBM fluorescence), ETS1 alone (arbitrary fluorescence units); higher = stronger binding. The following applies: ETS1 concentration 1 nM; RUNX1 concentration 0 nM.

Test [2] concerns the target RUNX1 (UniProt Q01196). The test can be described thus: RUNX1 binding intensity (PBM fluorescence), RUNX1 alone (arbitrary fluorescence units); higher = stronger binding. The note with it: RUNX1 concentration 2 nM; ETS1 concentration 0 nM. How it is done: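 Cooperative gcPBM on 36-bp genomic probes with neighbouring ETS1 and RUNX1 sites. Recombinant human RUNX1 (2 nM) was incubated alone or with ETS1 (25 nM) and detected with anti-RUNX1 antibody plus Alexa488 secondary. Values are medians over 4 replicate spots; the RUNX1+ETS1 data were normalised to the RUNX1-only data. The probes sit in constant array flanks that are not printed.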

Test [3] addresses T1, ETS1. The test is described as follows: ETS1 binding intensity (PBM fluorescence) in presence of RUNX1, normalised to ETS1-only experiment (arbitrary fluorescence units); higher = stronger binding. The note with it: ETS1 concentration 1 nM; RUNX1 concentration 25 nM.
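Wherever RUNX1 binding intensity (PBM fluorescence), RUNX1 alone is given: Full-length recombinant human RUNX1 bound to double-stranded 36-bp genomic probes on a high-density microarray, scored as Alexa488 fluorescence per spot via anti-RUNX1 antibody, median of four replicate spots.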

Sequence of RUNX1 (Q01196 whole entry): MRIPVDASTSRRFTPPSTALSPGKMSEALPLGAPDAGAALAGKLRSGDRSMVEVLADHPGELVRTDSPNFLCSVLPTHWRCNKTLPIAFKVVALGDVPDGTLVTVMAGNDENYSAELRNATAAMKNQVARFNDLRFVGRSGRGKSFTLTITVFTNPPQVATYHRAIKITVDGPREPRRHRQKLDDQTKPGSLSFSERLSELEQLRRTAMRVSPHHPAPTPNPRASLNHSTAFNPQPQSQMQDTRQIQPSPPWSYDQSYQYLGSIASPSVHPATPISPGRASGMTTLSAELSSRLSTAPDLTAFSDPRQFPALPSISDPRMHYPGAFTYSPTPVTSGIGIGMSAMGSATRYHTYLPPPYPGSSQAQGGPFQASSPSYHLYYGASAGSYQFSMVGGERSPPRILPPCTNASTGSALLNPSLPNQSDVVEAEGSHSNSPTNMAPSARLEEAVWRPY

Regarding GAAGTGAGGTCAGGATGTGGTGGGTGACCCCTGAAA, the ETS1 binding intensity in test [1] worked out at 911; in test [3] it was 1340. The sequence further displayed an RUNX1 binding intensity in test [2] of 768.
For TTGCTTTATCACTTCCTGTTTGAGGTTTATATCCAT, in that order: 5630, 9450 and 1590.
Taken in the same sequence, the figures for CTCTGCCCGCTTCCGCTGGCGGTACCTCAGAGCCGC were 919, 920 and 904.
As for CCCTTGCCAGAGGAAGCCACTGCCACCGCAGAAGCA, the ETS1 binding intensity in test [1] was 417; in test [3], 1740. The sequence also came in with an RUNX1 binding intensity in test [2] of 970.
For GCGAGAGGGAGGAAGTGACTCACCAACCACAACAAA, in that order: 1480, 5020 and 970.

The values are drawn from the supplement of paper PMC10681739.
